{"source": "the supplement of paper PMC10933113", "data": [{"test_system": "KeratinoSens (HaCaT ARE-luciferase) cells", "test": "Nrf2/ARE luciferase activation call in qHTS KeratinoSens assay (1 = active, 0 = inactive);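 active = curve rank above 3; inactive = curve rank 0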", "values": [{"smiles": "COCCc1ccc(OCC(O)CNC(C)C)cc1.COCCc1ccc(OCC(O)CNC(C)C)cc1.O=C(O)[C@H](O)[C@@H](O)C(=O)O", "note": "(stereo not given)", "Nrf2/ARE luciferase activation call": "not active ARE inducer (skin sensitizer alert) (inactive)"}, {"smiles": "CCN(CCCc1ccccc1)CCCc1ccccc1.O=C(O)CC(O)(CC(=O)O)C(=O)O", "Nrf2/ARE luciferase activation call": "not active ARE inducer (skin sensitizer alert) (inactive)"}, {"smiles": "CCn1cc[n+](C)c1.O=S(=O)([O-])C(F)(F)F", "Nrf2/ARE luciferase activation call": "not active ARE inducer (skin sensitizer alert) (inactive)"}, {"smiles": "CO[C@@H]1COCC[C@@H]1[NH2+][C@@H]1CC[C@@](C(=O)N2CCc3ncc(C(F)(F)F)cc3C2)(C(C)C)C1.O=C([O-])CCC(=O)O", "Nrf2/ARE luciferase activation call": "not active ARE inducer (skin sensitizer alert) (inactive)"}, {"smiles": "CCCCn1cc[n+](C)c1.O=S(=O)([O-])C(F)(F)F", "Nrf2/ARE luciferase activation call": "not active ARE inducer (skin sensitizer alert) (inactive)"}, {"smiles": "CCCC[n+]1ccc(C)cc1.O=S(=O)([O-])C(F)(F)F", "Nrf2/ARE luciferase activation call": "not active ARE inducer (skin sensitizer alert) (inactive)"}, {"smiles": "COC[C@H](c1ccc(C(F)(F)F)cc1)N1CCN(C2(C)CCN(C(=O)c3c(C)ncnc3C)CC2)C[C@H]1C.O=C(O)/C=C\\C(=O)O", "Nrf2/ARE luciferase activation call": "not active ARE inducer (skin sensitizer alert) (inactive)"}, {"smiles": "CC(C)OC(=O)OCOP(=O)(CO[C@H](C)Cn1cnc2c(N)ncnc21)OCOC(=O)OC(C)C.O=C(O)C=CC(=O)O", "Nrf2/ARE luciferase activation call": "not active ARE inducer (skin sensitizer alert) (inactive)"}, {"smiles": "CCOCCn1c(N2CCCN(C)CC2)nc2ccccc21.O=C(O)/C=C/C(=O)O.O=C(O)/C=C/C(=O)O", "Nrf2/ARE luciferase activation call": "not active ARE inducer (skin sensitizer alert) (inactive)"}, {"smiles": "C[C@@H](C1=C(CCN(C)C)Cc2ccccc21)c1ccccn1.O=C(O)/C=C\\C(=O)O", "Nrf2/ARE luciferase activation call": "not active ARE inducer (skin sensitizer alert) (inactive)"}, {"smiles": "CCOC(=O)Nc1ccc(NCc2ccc(F)cc2)nc1N.O=C(O)/C=C\\C(=O)O", "Nrf2/ARE luciferase activation call": "not active ARE inducer (skin sensitizer alert) (inactive)"}, {"smiles": "CN1CCC(=C2c3ccccc3Sc3ccccc32)CC1.O=C(O)/C=C\\C(=O)O", "Nrf2/ARE luciferase activation call": "not active ARE inducer (skin sensitizer alert) (inactive)"}, {"smiles": "NC[C@H](O)c1ccc(O)c(O)c1.O=C(O)C(O)C(O)C(=O)O.O=C(O)C(O)C(O)C(=O)O", "Nrf2/ARE luciferase activation call": "not active ARE inducer (skin sensitizer alert) (inactive)"}, {"smiles": "CC[N+]1(C)CCCC1.O=S(=O)([O-])C(F)(F)F", "Nrf2/ARE luciferase activation call": "not active ARE inducer (skin sensitizer alert) (inactive)"}, {"smiles": "CN(C)CCOC(c1ccc(Cl)cc1)c1ccccn1.O=C(O)/C=C\\C(=O)O", "note": "(stereo not given)", "Nrf2/ARE luciferase activation call": "not active ARE inducer (skin sensitizer alert) (inactive)"}]}]}
